From ChEMBL document CHEMBL3433997, “St. Jude Leishmania screening dataset” (2016) come the findings set out here.

Format in all cases: functional
In assay [1] the target is Solute carrier family 2, facilitated glucose transporter member 1 (Homo sapiens) (UniProt P11166). The assay can be described thus: ST_JUDE_LEISH: Cytotoxicity at 2uM final concentration against transgenic Leishmania Mexicana promastigotes LmGLUT1 that are glucose transport deficient and complemented with the human glucose transporter GLUT1. Activity is measured by DNA content using SYBR green in vitro.

Assay [2] has as its target Hexose transporter 1 (Plasmodium falciparum) (UniProt O97467). The assay can be described thus: ST_JUDE_LEISH: Cytotoxicity at 2uM final concentration against transgenic Leishmania Mexicana promastigotes LmPfHT that are glucose transport deficient and complemented with the Plasmodium falciparum hexose transporter. Activity is measured by DNA content using SYBR green in vitro.

Assay [3] addresses Glucose transporter (Leishmania mexicana) (UniProt O61059). The assay can be described thus: ST_JUDE_LEISH: Cytotoxicity at 2uM final concentration against transgenic Leishmania Mexicana promastigotes LmGT2 that are glucose transport deficient and complemented with the L. Mexicana glucose transporter 2. Activity is measured by DNA content using SYBR green in vitro.

The structures appear in SMILES notation. Values joined by “and” are separate entries in the source; they are usually repeats but may differ in a detail not shown here. Equal entries are not always repeated.

Chain of Solute carrier family 2, facilitated glucose transporter member 1 (Homo sapiens) (P11166 whole entry): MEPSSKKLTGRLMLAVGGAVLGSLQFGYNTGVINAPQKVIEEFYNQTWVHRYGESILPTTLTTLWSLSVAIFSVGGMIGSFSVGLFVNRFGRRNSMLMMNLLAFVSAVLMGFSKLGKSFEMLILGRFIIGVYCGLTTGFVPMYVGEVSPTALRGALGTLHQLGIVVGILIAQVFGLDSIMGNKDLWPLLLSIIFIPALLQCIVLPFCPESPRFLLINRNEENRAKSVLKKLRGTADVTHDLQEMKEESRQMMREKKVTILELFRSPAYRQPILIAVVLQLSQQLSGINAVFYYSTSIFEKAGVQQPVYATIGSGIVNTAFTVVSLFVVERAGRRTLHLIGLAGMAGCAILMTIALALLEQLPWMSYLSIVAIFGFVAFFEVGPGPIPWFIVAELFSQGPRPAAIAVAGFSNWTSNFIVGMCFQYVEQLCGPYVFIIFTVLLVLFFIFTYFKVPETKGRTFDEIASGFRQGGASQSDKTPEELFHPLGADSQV

With `Oc1ccccc1CN1CCC(CCOC(c2ccccc2)c2ccc(Cl)cc2)CC1` (stereo not given), the figures for the inhibition in assay [1], in assay [2] and in assay [3] were 38.2%, 23.5% and 13.9%, respectively.
The corresponding values for `COC(C(=O)OCCC1CCCN1C)(c1ccccc1)C1CCCCC1` (stereo not given) are 11.6%, 10.5% and 10.5%.
The corresponding values for `CC(Cc1ccc(OCCCCOc2ccccc2)cc1)NCCc1ccccc1Cl` (stereo not given) are 15%, 19.8% and 7.82%.
Turning to `CC[C@H]1C[N+]2([O-])CC[C@@H]1C[C@H]2[C@H](O)c1cc(-c2ccccc2)nc2ccc(OC)cc12`, the inhibition in assay [1] turned out to be 5.08%; in assay [2], 2.87%; in assay [3] it was 4.7%.
With `CC(=O)Nc1ccc2[nH]cc(C3CCN(CC4CCN(C(=O)/C=C/c5ccc(Cl)c(Cl)c5)CC4)CC3)c2c1`, the values for the inhibition in assay [1], in assay [2] and in assay [3] were 0.82%, -0.9% and 3.23%, respectively.
As for `CC(=O)N(Cc1ccccc1-c1ccc(CNCCc2ccccc2)cc1)C1CCN(Cc2ccccc2)CC1`, the inhibition in assay [1] is 2.55%; in assay [2] it was 2.41%; in assay [3], 1.25%.
The corresponding values for `COC(=O)c1ccc(CC(C)NCC(O)c2cccc(Oc3cccc(C(F)(F)F)c3)c2)cc1` (stereo not given) are 8.83%, 6.86% and 6.56%.
Take `COC(=O)/C=C/c1ccc(CC(C)NCC(O)c2cccc(C(F)(F)F)c2)cc1` (stereo not given): the inhibition in assay [1] was 0.9% and -0.04%; in assay [2], -2.11% and 0.7%; in assay [3], -1.59% and -0.73%.
Regarding `O=C(NC1CCN(CC2(c3ccc(Cl)cc3)CCC2)CC1)c1cscn1`, the inhibition was 1.16% in assay [1], -2.56% in assay [2] and 0.83% in assay [3].
Turning to `O=C(NC1CCN(CC2(c3ccc(Cl)cc3)CCC2)CC1)c1cc[nH]n1`, the inhibition in assay [1] is 1.71%; in assay [2], -0.69%; in assay [3] it was -1.02%.
Turning to `Cc1c(C(=O)NC2CCC(CN3CCC(c4c[nH]c5ccccc45)CC3)CC2)cnn1-c1c(Cl)cc(Cl)cc1Cl` (stereo not given), the inhibition in assay [1] is 1.64%; in assay [2] it was 1.93%; in assay [3], -1.52%.
For `CN1CC=C(c2c[nH]c3ccc(OCc4ccccc4)cc23)CC1`, the figures for the inhibition in assay [1], in assay [2] and in assay [3] were 16.2%, 14.4% and 14.7%, respectively.
Take `CC(=O)Nc1ccc2[nH]cc(C3CCN(CC4CCC(NC(=O)/C=C/c5ccc(Cl)c(Cl)c5)CC4)CC3)c2c1` (stereo not given): the inhibition in assay [1] was -0.34% and -0.54%; in assay [2] it was -0.56% and -1.03%; in assay [3] it was 0.33% and -0.43%.
Take `OC1(c2ccc(Cl)c(C(F)(F)F)c2)CCN(CCOC2c3ccccc3CSc3ccc(Cl)cc32)CC1` (stereo not given): the results for the inhibition in assay [1], in assay [2] and in assay [3] were 2.52%, 1.04% and 2.27%, respectively.
Turning to `COCCNCc1ccc(-c2cccc(CN(C(=O)CCC3CCCC3)C3CCN(Cc4ccccc4)CC3)c2)cc1`, the inhibition in assay [1] is -4.16%; in assay [2], 1.28%; in assay [3], -1.05%.
The corresponding values for `COc1cc(C=CC(=O)N2CCC(CN3CCC(c4c[nH]c5ccccc45)CC3)CC2)ccc1O` are 8.46%, 6.19% and 6.97%.
For `CC(Cc1ccc(C2=CCNCC2)cc1)NCC(O)c1cccc(C(F)(F)F)c1` (stereo not given), the inhibition in assay [1] was -2.15%; in assay [2], -1.67%; in assay [3] it was -0.93%.
Take `O=C(C=Cc1ccccc1Br)NC1CCC(CN2CCC(c3c[nH]c4ccccc34)CC2)CC1` (stereo not given): the inhibition in assay [1] is 9.4% and 3.03%; in assay [2], 3.62% and 2.4%; in assay [3], 0.32% and 2.12%.
For the compound `CC[C@H]1CN2CC[C@H]1C[C@@H]2[C@@H](O)c1ccnc2ccccc12`, the figures for the inhibition in assay [1], in assay [2] and in assay [3] were -0.01%, 0.66% and -1.98%, respectively.
Turning to `Cc1[nH]c2cc(Cl)ccc2c1C1=CCN(CCCCC2(C)C(=O)Nc3ccccc32)CC1` (stereo not given), the values for the inhibition in assay [1], in assay [2] and in assay [3] were 2.01%, 0.91% and 1.15%, respectively.
The corresponding values for `Clc1ccc2nccc(N3CCC(CN4CCC(c5c[nH]c6ccccc56)CC4)CC3)c2c1` are 0.88%, 0.94% and 2.61%.
Regarding `CC[C@H]1CN2CC[C@H]1C[C@H]2[C@H](O)c1cc(-c2ccc(OC(F)(F)F)cc2)nc2ccc(OC)cc12`, the inhibition was determined as 4.51% in assay [1], 2.38% in assay [2] and 3.6% in assay [3].
The corresponding values for `CC[C@H]1CN2CC[C@H]1C[C@H]2[C@H](O)c1cc(-c2ccc3ccccc3c2)nc2ccc(OC)cc12` are 10%, 4.9% and 3.26%.
As to `O=C(/C=C/c1cccc(Cl)c1)NC1CCC(CN2CCC(c3c[nH]c4ccccc34)CC2)CC1` (stereo not given), the inhibition in assay [1] is 2.39% and 2.9%; in assay [2], 2.82% and 1.43%; in assay [3] it was -0.58% and 2.44%.
As to `Cc1cc(O)cc2c(C3CCN(CC4CCC(NC(=O)/C=C/c5ccccc5Cl)CC4)CC3)c[nH]c12` (stereo not given), the inhibition amounted to 4.47% in assay [1], 4.35% in assay [2] and 3.52% in assay [3].
Consider `O=C(NC1CCC(CN2CCC(c3c[nH]c4ccccc34)CC2)CC1)c1csc(-c2cccc(Cl)c2Cl)n1` (stereo not given), for which the results for the inhibition in assay [1], in assay [2] and in assay [3] were 5.32%, 4.16% and 2.71%, respectively.
For `O=C(CNC1CCCCC1)c1ccc(O)c(O)c1`, the inhibition in assay [1] amounted to 75.2%; in assay [2], 87.1%; in assay [3], 77.4%.
The corresponding values for `CN(c1cc(NC(=O)c2cccs2)ccn1)C1CCN(Cc2ccccc2)CC1` are 0.59%, 3.13% and 2.09%.
`C[C@@H](CC1CCCCC1)NCc1ccccc1O`: the inhibition in assay [1] was determined as 4.7%; in assay [2] it was 11.1%; in assay [3], 3.31%.
The corresponding values for `N#Cc1ccc(N(CCCO)Cc2ccccc2C(F)(F)F)cc1C(F)(F)F` are -1.34%, -1.78% and -0.99%.
The corresponding values for `O=C(/C=C/C=C/c1ccccc1)NC1CCC(CN2CCC(c3c[nH]c4ccccc34)CC2)CC1` (stereo not given) are 2.53%, 0.67% and 2.81%.
The corresponding values for `COC(=O)/C=C/c1ccc(CC(C)NCC(O)c2cccc(Br)c2)cc1` (stereo not given) are 1.85%, 0.16% and 0.91%.
As to `CCCCc1ccc2[nH]cc(C3=CCN(C)CC3)c2c1Br`, the results for the inhibition in assay [1], in assay [2] and in assay [3] were 0.79%, -0.14% and 2.44%, respectively.
With `Oc1ccccc1CNCC(O)c1cc(C(F)(F)F)cc(C(F)(F)F)c1` (stereo not given), the inhibition stood at 6.65% in assay [1], 5.51% in assay [2] and 4.91% in assay [3].
The corresponding values for `COc1ccc(CC(C)NCC(O)c2ccc(Cl)c(Cl)c2)cc1` (stereo not given) are 0.41%, -0.07% and -2.6%.

A word on the inhibition: it is the change of the read-out against control, counted positive when it falls.
